Our source for the normalised cell viability values is the supplement of paper PMC6609913.

For this assay, the system named is V-C8 + BRCA2 (BRCA2-proficient hamster cells). As to the kind of experiment: normalised cell viability (fraction of plate median); higher = more viable cells (less toxic). The settings on record: 5 µM. In a few lines: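 Cell viability was measured with a resazurin assay, normalised to the plate median (modified robust per cent of sample) and averaged over triplicate wells. Hamster V-C8 cells lacking BRCA2 and V-C8 cells with BRCA2 restored were seeded in 96-well plates. After 24 h, library drugs from 10 mM DMSO stocks were added at a final 5 μM in 100 μl medium and left for 3 days (screen 1) or 6 days (screen 2), with solvent-only wells alongside.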

Structures can show the parent of a compound that is named as a salt. ± gives the standard deviation of the averaged measurements. Over roughly 1,300 compounds, “normalised cell viability” has its median near 1; the lowest 2% begin near 0.15. Only a selection was taken, and the lowest values are over-represented in it overall.

In the case of `CC1(C)OC(=O)NC1=O` [Dimethadione], the normalised cell viability is, setting by setting: (treatment time: 3 days) 1.08 ± 0.064; (treatment time: 6 days) 0.964 ± 0.043.

As to `C[N+](C)(C)CCOC(N)=O` [Carbachol], the normalised cell viability worked out at 0.953 ± 0.043 (treatment time: 3 days) and 1.01 ± 0.036 (treatment time: 6 days).

As for `CC(=O)OC[C@H]1O[C@@H]([S-])[C@H](OC(C)=O)[C@@H](OC(C)=O)[C@@H]1OC(C)=O.CCP(CC)CC.[Au+]` [Auranofin], the normalised cell viability (treatment time: 3 days) turned out to be 0.126 ± 0.0085 and the normalised cell viability (treatment time: 6 days) was found to be 0.128 ± 0.012.

Take `Cc1nnc(SCC2=C(C(=O)O)N3C(=O)[C@@H](NC(=O)Cn4cnnn4)[C@H]3SC2)s1` [Cefazolin sodium salt]: the normalised cell viability (treatment time: 3 days) was found to be 1.1 ± 0.034 and the normalised cell viability (treatment time: 6 days) stood at 1.01 ± 0.12.

On to `C[C@H]1O[C@H](O[C@H]2[C@H](O)[C@@H](O)[C@@H](O[C@H]3[C@H](O)[C@@H](O)C(O)O[C@@H]3CO)O[C@@H]2CO)[C@H](O)[C@@H](O)[C@@H]1N[C@H]1C=C(CO)[C@@H](O)[C@H](O)[C@H]1O` (stereo partly specified) [Acarbose], for which the normalised cell viability reads like this: (treatment time: 3 days) 0.928 ± 0.072; (treatment time: 6 days) 1.03 ± 0.056.

Take `CCCC1O[C@@H]2C[C@H]3[C@@H]4CCC5=CC(=O)C=C[C@]5(C)[C@H]4[C@@H](O)C[C@]3(C)[C@]2(C(=O)CO)O1` (stereo partly specified) [Budesonide]: the normalised cell viability is, setting by setting: (treatment time: 3 days) 0.9516 ± 0.0071; (treatment time: 6 days) 0.936 ± 0.024.

For the compound `CCCCCN(CCCCC)C(=O)C(CCC(=O)O)NC(=O)c1ccc(Cl)c(Cl)c1` (stereo unspecified) [Lorglumide sodium salt], the normalised cell viability is 1 ± 0.032 (treatment time: 3 days) and 1.04 ± 0.015 (treatment time: 6 days).

As to `CCCCCCCCCCCCCCCC[N+](C)(C)CCN(Cc1ccc(OC)cc1)c1ncccn1` [Thonzonium bromide], the normalised cell viability worked out at 0.787 ± 0.094 (treatment time: 3 days) and 0.74 ± 0.19 (treatment time: 6 days).

On to `CC[C@@H](CO)NCCN[C@@H](CC)CO` [Ethambutol dihydrochloride], for which the normalised cell viability runs as follows: (treatment time: 3 days) 1.05 ± 0.058; (treatment time: 6 days) 1 ± 0.011.

As for `CCN(CC)CCOC(=O)C1(c2ccc([N+](=O)[O-])cc2)CCCC1` [Nitrocaramiphen hydrochloride], the normalised cell viability was 1.06 ± 0.024 (treatment time: 3 days) and 1.038 ± 0.0056 (treatment time: 6 days).

Turning to `Nc1ccc(C(=O)NCC(=O)O)cc1` [Aminohippuric acid], the normalised cell viability by setting is: (treatment time: 3 days) 1.04 ± 0.027; (treatment time: 6 days) 1.11 ± 0.076.

For the compound `C1CCC(C(CC2CCCCN2)C2CCCCC2)CC1` (stereo unspecified) [Perhexiline maleate], the normalised cell viability by setting is: (treatment time: 3 days) 0.135 ± 0.0029; (treatment time: 6 days) 0.125 ± 0.015.

`COc1ccc2[nH]cc(CCNC(C)=O)c2c1` [Melatonin]: the normalised cell viability (treatment time: 3 days) came to 1.22 ± 0.097 and the normalised cell viability (treatment time: 6 days) was determined as 0.928 ± 0.048.

As to `Cc1onc(-c2ccccc2)c1C(=O)N[C@@H]1C(=O)N2[C@@H]1SC(C)(C)[C@@H]2C(=O)O` [Oxacillin sodium], the normalised cell viability is, setting by setting: (treatment time: 3 days) 1.04 ± 0.042; (treatment time: 6 days) 0.989 ± 0.025.

Turning to `CN1C2CCCC1CC(NC(=O)c1nn(C)c3ccccc13)C2` (stereo unspecified) [Granisetron], the normalised cell viability (treatment time: 3 days) was 1.03 ± 0.036 and the normalised cell viability (treatment time: 6 days) was 1.01 ± 0.017.

Take `COC(=O)Nc1nc2ccc(SC(C)C)cc2[nH]1` [Methiazole]: the normalised cell viability reads like this: (treatment time: 3 days) 0.231 ± 0.016; (treatment time: 6 days) 0.245 ± 0.017.

As for `CCCCCNC(=N)N/N=C/c1c[nH]c2ccc(OC)cc12` [Tegaserod maleate], the normalised cell viability was determined as 0.1362 ± 0.0013 (treatment time: 3 days) and 0.155 ± 0.022 (treatment time: 6 days).

As to `CNC[C@H](O)[C@@H](O)[C@H](O)[C@H](O)CO` [Meglumine], the normalised cell viability is, setting by setting: (treatment time: 3 days) 0.938 ± 0.094; (treatment time: 6 days) 0.983 ± 0.037.
